Assay outcomes deposited in PubChem BioAssay by several laboratories.
Hits are enriched below; roughly 1.7% of the tested compounds scored in any of these assays.
Myeloid diff MLP: promotes myeloid progenitor differentiation; ER-HoxA9 myeloid progenitors, lysozyme-GFP differentiation, flow cytometry; calls only at 10 µM; 1% of 360,000 active; AID 624256;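 active means normalized GFP-positive differentiation at or above the plate's own cutoff, the solvent-only control mean plus 3 SD; inconclusive means no clear call, values can overlap the other calls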;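 further: cells exposed to compound for four days before flow analysis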
TLR9-MyD88 inh: blocks human TLR9 binding to MyD88. Q9NR96+Q99836. AID 504734. inhibition, % at 4.98 µM. 0.21% of 340,000 active. CHO BLA complementation TLR9-MyD88, CCF4 FRET ratio;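 active means inhibition above the mean over all tested compounds plus 3 SD, cut at about 21% in these data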
NOD2 RIPK2 PPI: inhibitors of human NOD2-RIPK2 interaction; inhibition, % at 4.98 µM; O43353; 0.38% of 360,000 active; CHO BLA complementation NOD2-RIPK2, CCF4 ratio; in the data active means inhibition above about 21%
TLR4 MyD88 comp: TLR4-MyD88 interaction inhibition in cells. O00206+Q99836. HeLa CL3-4 TLR4/MyD88 BLA complementation, FRET ratio. inhibition, % at 8.4 µM. 0.18% of 200,000 active. AID 861; in the data active means inhibition above about 25%
ABCB6 inh 2: blocks the human ABCB6 transporter; fluorescence ratio to DMSO, % at 10 µM; AID 602162; K562-ABCB6 porphyrin accumulation, flow cytometry, 1 h; stronger effect = lower value; 0.19% of 360,000 active; Q9NP58;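 active means fluorescence ratio to DMSO below 75%, the collection mean minus 3 SD; inconclusive means too few cells collected in the well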;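 further: signal is porphyrin accumulated inside mitochondria; lower ratio means ABCB6 inhibition with less porphyrin fluorescence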
NOD2 RIPK2 conf: confirmation of human NOD2-RIPK2 interaction inhibitors. shares compounds with NOD2 RIPK2 PPI. CHO cells, NOD2-RIPK2 BLA complementation, CCF4 FRET. inhibition, % at 4.98 µM. 70% of 1,200 active. AID 624370;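 active means mean inhibition across replicates above a set limit taken from the earlier primary screen, cut at about 21% in these data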
BLA counter: NOD2-RIPK2 counterscreen BLA reporter activity | shares compounds with NOD2 RIPK2 PPI | CHO BLA reporter, CCF4 FRET ratio | inhibition, % at 4.98 µM | 57% of 1,200 active;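 active means mean inhibition above the low-control mean inhibition plus three low-control SD, cut at about 11% in these data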
Hits are given with their value; . = inactive; ? = inconclusive; / = no result shown; + = active, no number.

SMILES	Myeloid diff MLP	TLR9-MyD88 inh	NOD2 RIPK2 PPI	TLR4 MyD88 comp	ABCB6 inh 2	NOD2 RIPK2 conf	BLA counter
COc1cccc(-c2sc3ccccc3c2-c2ccc(OCCN3CCCC3)cc2)c1	.	.	.	/	.	/	/
CCOC(=O)C1(CCCc2ccccc2)CCN(C(=O)c2ccoc2)CC1	.	.	44.6	.	.	.	.
COc1ccc(N=C2S/C(=C\c3ccc(Cl)c([N+](=O)[O-])c3)C(=O)N2CCN(C)C)cc1	.	.	43.9	/	.	87.7	.
Cc1oc(-c2ccccc2)cc1C(=O)NCc1ccncc1	.	.	.	/	.	/	/
O=C(NC(=S)N1CCCC(C(F)(F)F)C1)c1ccc(F)cc1 (centres undefined)	/	.	.	/	.	/	/
CCCCn1c(=O)[nH]c2nc3cc(N)ccc3nc2c1=O	.	.	26.2	.	.	31.1	36.8
CC(C)(C)CC(C)(C)NC(=S)Nc1ccc2nc(-c3ccccn3)c(-c3ccccn3)nc2c1	.	.	32	.	.	.	.
Cc1cccc(C)c1NC(=O)C(C1CC1)n1c(=O)c(-c2cc3ccccc3[nH]2)nc2ccccc21 (centres undefined)	.	/	46.8	/	/	42.5	66.9
Cc1nn(-c2ccccc2)c2c1P(=O)(O)/C(=C1\N(C)c3ccccc3C1(C)C)C=N2	.	.	24	.	.	.	19
O=C(NCc1ccccc1)C(c1ccccc1)n1c(=O)c(-c2ccco2)nc2ccccc21 (centres undefined)	.	/	.	/	/	/	/
Nc1ccc2nc3c(=O)n(CCc4ccccc4)c(=O)[nH]c3nc2c1	+	/	37.5	/	.	36.1	35.1
Cc1ccc2nc(/C(C#N)=C\c3cc(O)ccc3[N+](=O)[O-])[nH]c2c1	.	.	.	.	.	/	/
COc1c(C(=O)Nc2nnc(C3CC3)s2)csc1Cl	.	.	.	/	.	/	/
C=CCOc1ccccc1CN1CCN(CCc2ccccc2)C(CCO)C1 (centres undefined)	.	.	.	/	.	/	/
CCOC(=O)c1cnn2c(N)c(C#N)cnc12	.	.	.	.	.	/	/
NC(CCc1ccccc1)c1csc(Nc2nncc3ccccc23)n1 (centres undefined)	.	/	24	/	.	.	.
CC(=O)Nc1cc(C(=O)OC(C(=O)c2ccccc2)c2ccccc2)ccc1C (centres undefined)	.	.	.	.	.	/	/
COc1ccc(S(=O)(=O)N(C)C)cc1NS(=O)(=O)c1ccc(F)c(F)c1F	.	.	.	.	.	/	/
CN(C(=O)CN1C(=O)NC2(CCc3ccccc32)C1=O)C1CCCCC1 (centres undefined)	.	/	.	/	.	/	/
Cc1ccc(SC(C)C(=O)Nc2ccccc2-c2ccccc2)cc1 (centres undefined)	.	.	43	.	.	.	.
O=C(NCc1ccccc1)C1Cc2c(-c3ccc(Cl)cc3)ccnc2O1 (centres undefined)	?	/	21	/	.	.	.
CCOC(=O)/C=C1/N(C)c2ccccc2C1(C)C	.	.	.	/	.	/	/
O=C(NCc1ccccc1)C(c1ccncc1)n1c(=O)c(-c2cc3ccccc3[nH]2)nc2ccccc21 (centres undefined)	.	/	54.0	/	/	50.6	67.1
N#Cc1c(-c2ccccc2)cc(-c2ccccc2)[nH]c1=O	.	.	.	/	.	/	/
Cc1nn(C)c2nc(-c3cccs3)cc(C(F)(F)F)c12	.	.	.	.	.	/	/
SMILES	Myeloid diff MLP	TLR9-MyD88 inh	NOD2 RIPK2 PPI	TLR4 MyD88 comp	ABCB6 inh 2	NOD2 RIPK2 conf	BLA counter
O=C(NCC(=O)N1CCN(c2ccccn2)CC1)c1ccc(Br)o1	.	.	.	/	.	/	/
COc1cc(/C=C(/C#N)C(=O)c2c(C)[nH]c3ccccc23)ccc1OCC#N	.	.	.	/	.	/	/
Cc1cc(C2CCCCC2)n(O)c(=O)c1	?	.	.	/	.	/	/
O=C(Nc1cc(Cl)ccc1-n1cncn1)c1ccco1	.	.	.	/	.	/	/
C[C@H](O)[C@@H]1C(=O)N2CCc3ccc(-c4ccccc4)cc3[C@@H]2C[C@@H]1N(C)C(=O)c1ccco1	.	.	.	/	.	/	/
CCOc1ccc(S(=O)(=O)NC(C)(C)C)cc1-c1nc2c(C(C)(C)C)nn(C)c2c(=O)[nH]1	/	.	.	.	.	/	/
COc1cccc(-n2cnnc2SCC(=O)NC2CC2)c1	.	.	.	/	.	/	/
Cc1cc(NC(=O)CSc2nc3cc(Cl)ccc3o2)no1	.	.	.	/	.	/	/
S=C(c1ccc(-c2ccccc2Cl)o1)N1CCOCC1	.	.	21.7	.	.	.	.
O=C(NCc1ccccc1)C(c1ccc(-c2ccccc2)cc1)n1c(=O)c(-c2cc3ccccc3[nH]2)nc2ccccc21 (centres undefined)	.	/	23.1	/	/	42.4	66.5
O=c1ccc2ccccc2c2ccccc12	?	/	43	/	.	41	.
CCOc1ccc2nc3ccc4[nH]onc4c3c2c1	.	.	33.7	33.8	.	28.1	37.4
CCCCN(C)C(=O)c1ccc2c(c1)S(=O)(=O)c1ccccc1C2=O	.	.	.	/	.	/	/
O=C(O)Cc1ccc(C(=O)c2ccccc2)s1	.	.	.	.	.	/	/
Clc1nc(Cl)c2ncn(-c3ccccc3)c2n1	.	.	22	/	.	41	11
COc1ccc(C(=O)C2CCCN(C(=O)c3ccoc3C)C2)cc1F (centres undefined)	.	.	.	/	.	/	/
COc1ccc2c3c(cccc13)C(=O)CC2	?	.	27	/	.	.	.
COc1ccc2c(c1OC)c(=O)n1c3ccc(OC(C)C(=O)NCCCN4CCOCC4)cc3c3ccnc2c31 (centres undefined)	.	.	21.1	/	.	.	.
COc1ccc(Cl)cc1NC(=O)Cc1c(F)cccc1Cl	.	.	22	.	.	.	.
O=C(Cc1ccc([N+](=O)[O-])cc1)OCc1ccc([N+](=O)[O-])cc1	.	.	.	/	.	/	/
COc1ccc(-c2nn(-c3ccccc3)cc2/C=C/C(=O)OCC(=O)Nc2cccc(C#N)c2)cc1	.	.	35.7	.	.	.	.
COc1ccc(NC(=O)C(c2ccccc2)n2c(=O)c(-c3cc4ccccc4[nH]3)nc3ccccc32)cc1 (centres undefined)	.	/	47	/	/	42	65
Cc1ccc(NC(=O)Cn2ncc(Cl)c(Cl)c2=O)cc1S(=O)(=O)N1CCCCC1	?	.	34.2	/	.	43.0	10.5
